PubChem BioAssay (NCATS)
“And” between values parts separate entries of the source, which are not always exact repeats. Equal values may be shown once. Records with an inconclusive call do not appear. Some structures have more than one record in an assay (separate samples or runs), and their calls can disagree. The source made the active and inactive calls. Calls come from the whole dose curve; as a rule, active = well fitted curve in the direction sought with a large enough effect; inconclusive = small, poorly fitted or top-dose-only effect, or another doubt; inactive = no such curve, though single readings can be large; an effect the other way counts as inactive or inconclusive.

Assays:
[1] = qHTS assay for measurement of the activity of small molecule inhibitors on Zika virus induced Caspase-3 activity in human iPSC derived neural progenitor cells (hNPCs) (AID 1224857); note: nearly all actives have a fitted effect of over 65% in size; note: potency is the fitted concentration of half-maximal effect
How it was run: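 Human iPSC-derived neural progenitor cells pretreated 1 hr with compounds, then infected with Zika virus (2 FFU/cell) for 6 hours at 37 C. Caspase-3/7 measured by Caspase-Glo luminescence; % inhibition calculated from induction scaled to uninfected (0%) and infected (100%) wells.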

[2] = qHTS assay for measurement of the activity of small molecule inhibitors on Zika virus induced Caspase-3 activity in human astrocytoma cells (AID 1224859)
How it was run: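 SNB-19 astrocytoma cells, 250/well, pretreated 1 h with compounds, then Zika virus at 2 FFU/cell for 6 h at 37 C; Caspase-Glo 3/7 luminescence after 30 min; percent inhibition normalised to uninfected and infected controls.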

[3] = qHTS Screen of the MIPE 4.0 Collection Against Ewings Sarcoma (RDES) (AID 1259252); note: nearly all actives have a fitted effect of over 35% in size; note: potency is the fitted concentration of half-maximal effect
How it was run: (§1)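 Viability screen: 48 h incubation at 37C, 95% humidity, 5% CO2 with serially titrated compound, followed by CellTiter-Glo readout.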

[4] = qHTS Screen of the MIPE 4.0 Collection Against Ewings Sarcoma (TC71) (AID 1259253); note: nearly all actives have a fitted effect of over 40% in size; note: potency is the fitted concentration of half-maximal effect
How it was run: as §1

[5] = qHTS Screen of the MIPE 4.0 Collection Against Ewings Sarcoma (EW8) (AID 1259255); note: nearly all actives have a fitted effect of over 35% in size; note: potency is the fitted concentration of half-maximal effect
How it was run: as §1

[6] = qHTS Screen of the MIPE 4.0 Collection Against Ewings Sarcoma (TC32) (AID 1259256); note: nearly all actives have a fitted effect of over 45% in size; note: potency is the fitted concentration of half-maximal effect
How it was run: as §1

[7] = qHTS assay to identify small molecule inhibitors of chordoma cells - UCH-1 (AID 1259355); note: nearly all actives have a fitted effect of over 55% in size; note: potency is the fitted concentration of half-maximal effect; series mostly up to about 46 µM
How it was run: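 Cells (800/well) were seeded and left overnight at 37 C, 5% CO2, then treated with drugs at 15 concentrations plus a combination mix of auranofin, camptothecin, doxorubicin, rubitecan and topotecan. Viability after 48hr was read by CellTiter-Glo luminescence.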

[8] = qHTS assay to identify small molecule inhibitors of chordoma cells - UCH-2 (AID 1259356); note: potency is the fitted concentration of half-maximal effect
[9] = P-glycoprotein substrates identified in KB-8-5-11 adenocarcinoma cell line, qHTS therapeutic library screen (AID 1346987); note: nearly all actives have a fitted effect of over 65% in size; note: potency is the fitted concentration of half-maximal effect
How it was run: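 P-gp-mediated resistance screen: KB-8-5-11 cells treated 72 h with compounds in dose-response. CellTiter-Glo viability.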

[10] = NS1 protein of Zika virus - qHTS assay to identify small molecule inhibitors in human HEK 293 cells (AID 1347053); note: nearly all actives have a fitted effect of over 55% in size; note: potency is the fitted concentration of half-maximal effect
How it was run: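 HEK 293 cells pretreated with compound for 1 h, then infected with ZIKV MR766 (MOI 0.5) for 24 h at 37 C. NS1 detected by TR-FRET with two anti-NS1 antibodies; normalized to uninfected (0%) and infected (100%) wells.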

Measured: Potency

COc1ccccc1OCC(O)COC(N)=O (stereo not given)
inactive: all assays above

CNS(=O)(=O)Cc1ccc2[nH]cc(CCN(C)C)c2c1
inactive: all assays above

COc1c(N2CCNC(C)C2)c(F)cc2c(=O)c(C(=O)O)cn(C3CC3)c12 (stereo not given)
inactive: all assays above

Cn1c(=O)c2c(ncn2CC(O)CO)n(C)c1=O (stereo not given)
inactive: all assays above

O=C(O)c1cn(C2CC2)c2cc(N3CCNCC3)c(F)cc2c1=O
inactive: all assays above

CCn1cc(C(=O)O)c(=O)c2cc(F)c(N3CCN(C)CC3)cc21
inactive: all assays above

Cc1cccc(Nc2ccncc2S(=O)(=O)NC(=O)NC(C)C)c1
inactive and 18.7 µM (active): [1]
inactive: all other assays above

CN(CCOc1ccc(CC2SC(=O)NC2=O)cc1)c1ccccn1 (stereo not given)
active: [3] 6620 nM | [4] 10500 nM
inactive: all other assays above

Cc1onc(-c2ccccc2Cl)c1C(=O)N[C@@H]1C(=O)N2[C@@H]1SC(C)(C)[C@@H]2C(=O)O
not listed: [9]
inactive: all other assays above

CN(C)c1ccc(C(=C2C=CC(=[N+](C)C)C=C2)c2ccc(N(C)C)cc2)cc1
active: [3] 372 nM | [4] 296 nM | [5] 418 nM | [7] 22400 nM | [8] 7300 nM | [9] 8.2 µM and 1.48 µM
inactive and 3.72 µM (active): [10]
inactive: [1] | [2] | [6]

CCn1cc(C(=O)O)c(=O)c2cc(F)c(N3CCNCC3)nc21
inactive: all assays above

CCc1c2c(nc3ccc(OC(=O)N4CCC(N5CCCCC5)CC4)cc13)-c1cc3c(c(=O)n1C2)COC(=O)[C@]3(O)CC
active: [3] 332 nM | [4] 332 nM | [5] 469 nM | [10] 332 nM
not listed: [9]
inactive: all other assays above

CN1CCN(c2c(F)cc3c(=O)c(C(=O)O)cn4c3c2OCN4C)CC1
inactive: all assays above

O=c1cc(O)c(Cl)c[nH]1
not listed: [9]
inactive: all other assays above

C[C@]12C=CC(=O)C=C1CC[C@@H]1[C@@H]2C(=O)C[C@@]2(C)[C@H]1CC[C@]2(O)C(=O)CO
inactive: all assays above

CCCN[C@H]1CCc2nc(N)sc2C1
inactive: all assays above

NC(=O)N1c2ccccc2CC(=O)c2ccccc21
inactive: all assays above

Nc1[nH]c(=O)ncc1F
active: [4] 18700 nM | [6] 13200 nM
not listed: [9]
inactive: all other assays above

Nc1nc(N)nc(-c2cc(Cl)ccc2Cl)n1
not listed: [9]
inactive: all other assays above
